According to PubChem BioAssay:

Experiment: HepG2 cell viability effects, profiling panel, calcein-AM fluorescence, 48 h, basal (AID 1164); note: test concentration not given here
Conditions: higher = more signal
Work on `CC1CC/C=C\[C@H]2OC34C=CCN(c5ccc6ccccc6c5)C(=O)[C@H]3N(CCCCCO)C(=O)[C@@H]4C2C(=O)O1` (stereo not given in full) yielded a z-score of 0.778. In the case of `CN1C(=O)C2C=CC(C(O)C(C)(C)C)N(Nc3ccccc3)C2C1=O` (stereo not given), the z-score is reported as 0.19. Work on `Cc1ccc(S[C@]2(C(=O)NCCCN(C)C)CC(=O)N(Cc3ccccc3)[C@@H]2c2ccc(CO)cc2)cc1` yielded a z-score of -0.569. Work on `O=C1O[C@H](c2ccccc2)[C@H](c2ccccc2)N2[C@H]1[C@@H](C(=O)NC[C@H](O)c1ccccc1)[C@]1(C(=O)Nc3ccc(C#CC4=CCCCC4)cc31)[C@H]2c1ccc(O)cc1` yielded a z-score of -1.25. `O=C(CS)NCCCCCNC(=O)[C@H]1C[C@H]2C(=O)N[C@@H](Cc3ccccc3)C(=O)N2[C@H]1c1cccc(OCCO)c1` showed a z-score of 0.585. With `CCCC[C@H]1OB(O)C[C@H]2C1=C(COc1ccccc1)C[C@H]1C(=O)N(Cc3ccccc3)C(=O)[C@H]12` the z-score was -0.429. With `O=c1cccc(-c2cccc3ccccc23)o1` the z-score was 0.0962. With `CCCCCN1CC=CC23O[C@@H]4C=CCCOC(=O)C4[C@H]2C(=O)N(CCCO)[C@@H]3C1=O` (stereo not given in full) the z-score was -0.904. `CS(=O)(=O)CCOC(=O)C1=CC(c2ccc(CO)cc2)=CC(c2cccs2)N(Cc2cccc(OC(F)(F)F)c2)C=C1C(=O)OCCS(C)(=O)=O` (stereo not given) showed a z-score of -1.31. Work on `C#C[C@H](O[Si](C#CCCCCCC)(C(C)C)C(C)C)c1ccccc1` yielded a z-score of -0.616. With `COc1ccc([Si](C)(C)[C@@H]2[C@@H](CCO)O[C@]3(C(=O)N(Cc4ccccc4)c4ccc(N(C=O)c5ccccc5)cc43)[C@H]2C)cc1` the z-score was -1.13. Molecule `C=C(COC)C(=O)CC[C@H](OC(=O)c1cccnc1)c1ccccc1OCCO` has a z-score of -1.24. Work on `C=CCC(OC(C)=O)[C@@H]1[C@@H](N(Cc2cc3ccccc3o2)C(=O)c2ccc(C)cc2)c2cc(OCCCO)ccc2N1C(=O)c1ccc(-c2ccccc2)cc1` (stereo not given in full) yielded a z-score of 1.8. Work on `NC(=O)[C@]1(Cc2ccccc2)N=C(c2ccc(OCCCO)cc2)O[C@@H]1c1ccccc1` yielded a z-score of -0.603. With `[N-]=[N+]=NCc1ccccc1C[C@]1(C(=O)NCCN2CCOCC2)N=C(c2ccc(OCCCO)cc2)O[C@H]1c1ccccc1CN=[N+]=[N-]` the z-score was 0.356. Work on `CCOC(=O)C1=CC[C@@H](c2cccc(Cl)c2)N(S(=O)(=O)c2ccc(C)cc2)[C@H]1c1ccc(C#N)cc1` yielded a z-score of -0.474. In the case of `O=c1cccc(-c2ccccc2)o1`, the z-score is reported as -0.738. In the case of `CC(=O)NCCCC[C@@H]1NC(=O)[C@@H]2C[C@H](C(=O)NCc3ccc(F)cc3)[C@H](c3ccc(O)cc3)N2C1=O`, the z-score is reported as -0.797. Molecule `O=C1OCCC=C[C@H]2OC34C=CCN(c5ccc6ccccc6c5)C(=O)[C@H]3N(CCCCCCO)C(=O)[C@@H]4C12` (stereo not given in full) has a z-score of 0.461. Work on `O=C1OCCC/C=C\[C@H]2OC34C=CCN(Cn5nnc6ccccc65)C(=O)[C@H]3N(CCCO)C(=O)[C@@H]4C12` (stereo not given in full) yielded a z-score of -0.395. `CC(C)OC(=O)C1=CCC(c2cccc(Cl)c2)O1` (stereo not given) gave a z-score of -0.582. `O=C1[C@H]2C=C(Br)[C@H](C[C@@H]2OCCOCCO)[C@@]12CO2` showed a z-score of -0.96. Work on `O=c1cccc(-c2ccc3ccccc3c2)o1` yielded a z-score of -0.644. In the case of `CCCCCCCCCCC(O)C1C=CC2C(=O)N(c3ccccc3)C(=O)C2N1Nc1ccc([N+](=O)[O-])cc1` (stereo not given), the z-score is reported as -1.82. In the case of `CN1C(=O)C2C=CC(C(O)c3ccccc3)N(NC(=O)OC(C)(C)C)C2C1=O` (stereo not given), the z-score is reported as -0.983. `CN(C)CCCC[C@@H]1NC(=O)[C@@H]2C[C@H](C(=O)NCCCCCCN)[C@H](c3ccc(O)cc3)N2C1=O` showed a z-score of -0.544. `CCOC(=O)C[C@H]1[C@H](OC(=O)c2cc3ccccc3oc2=O)[C@@H](NC(=O)c2ccc3ccccc3c2)c2cc(OCCCO)ccc2N1C(=O)c1ccccc1` gave a z-score of 0.582. For `COc1ccc([Si](C)(C)[C@@H]2[C@@H](CCO)O[C@]3(C(=O)N(Cc4ccc(N5C(=O)c6cccc7cccc5c67)cc4)c4ccccc43)[C@H]2C)cc1`, the z-score was -3.63. Molecule `O=C(NCC(O)CO)[C@@]1(Cc2ccccc2)COC(c2ccc(OCCCO)cc2)=N1` (stereo not given in full) has a z-score of -0.283. For `CC(C)(C)OC(=O)CC[C@]1(C(=O)NCC(O)CO)N=C(c2ccc(OCCCO)cc2)O[C@H]1c1ccccc1CN=[N+]=[N-]` (stereo not given in full), the z-score was -0.504. Molecule `C=C(/C(=C/C[C@@H](OC(C)=O)c1ccc(CO)o1)c1cnc2ccccc2c1)C(C)C` has a z-score of -1.07. `O=C1O[C@H](c2ccccc2)[C@H](c2ccccc2)N2[C@H]1[C@@H](C(=O)NC[C@H](O)c1ccccc1)[C@]1(C(=O)Nc3ccc(C#CC4(O)CCCCCC4)cc31)[C@H]2c1ccccc1OCCO` gave a z-score of -4.63. `O=C1C[C@@](C(=O)O)(c2ccc([N+](=O)[O-])cc2)[C@@H](c2ccc(CO)cc2I)N1C1CCCCC1` gave a z-score of 0.279. For `COc1ccc(CCNC(=O)[C@@]2(C)c3ccccc3C(=O)N(Cc3ccccc3)[C@H]2c2ccc(CO)cc2)cc1`, the z-score was -0.833. In the case of `CC1CC/C=C\[C@H]2OC34C=CCN(Cn5nnc6ccccc65)C(=O)[C@H]3N(CCCO)C(=O)[C@@H]4C2C(=O)O1` (stereo not given in full), the z-score is reported as -0.501.
